Targets with a hit are over-represented here; the source holds about 8,800 in all. About 0.5% of all pairs of compound and target were hits.

Sequence of UniProt Q15723 (Q15723 whole entry, looked up): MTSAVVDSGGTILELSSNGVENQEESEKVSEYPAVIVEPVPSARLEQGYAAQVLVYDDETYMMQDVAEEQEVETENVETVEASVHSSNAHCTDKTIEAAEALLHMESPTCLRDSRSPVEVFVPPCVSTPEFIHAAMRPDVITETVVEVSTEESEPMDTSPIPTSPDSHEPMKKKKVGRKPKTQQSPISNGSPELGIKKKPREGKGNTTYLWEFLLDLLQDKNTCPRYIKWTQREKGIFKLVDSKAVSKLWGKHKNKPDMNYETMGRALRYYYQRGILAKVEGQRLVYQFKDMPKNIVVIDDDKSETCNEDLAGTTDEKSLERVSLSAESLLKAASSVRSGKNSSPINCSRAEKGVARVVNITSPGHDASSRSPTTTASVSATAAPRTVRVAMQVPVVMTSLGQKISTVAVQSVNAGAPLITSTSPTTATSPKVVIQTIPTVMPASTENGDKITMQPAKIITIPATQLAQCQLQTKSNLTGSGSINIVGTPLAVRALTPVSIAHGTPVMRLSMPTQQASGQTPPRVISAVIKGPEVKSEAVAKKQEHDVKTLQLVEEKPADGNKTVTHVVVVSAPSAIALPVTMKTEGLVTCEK
Sequence of UniProt Q8IY81 (Q8IY81 whole entry, looked up): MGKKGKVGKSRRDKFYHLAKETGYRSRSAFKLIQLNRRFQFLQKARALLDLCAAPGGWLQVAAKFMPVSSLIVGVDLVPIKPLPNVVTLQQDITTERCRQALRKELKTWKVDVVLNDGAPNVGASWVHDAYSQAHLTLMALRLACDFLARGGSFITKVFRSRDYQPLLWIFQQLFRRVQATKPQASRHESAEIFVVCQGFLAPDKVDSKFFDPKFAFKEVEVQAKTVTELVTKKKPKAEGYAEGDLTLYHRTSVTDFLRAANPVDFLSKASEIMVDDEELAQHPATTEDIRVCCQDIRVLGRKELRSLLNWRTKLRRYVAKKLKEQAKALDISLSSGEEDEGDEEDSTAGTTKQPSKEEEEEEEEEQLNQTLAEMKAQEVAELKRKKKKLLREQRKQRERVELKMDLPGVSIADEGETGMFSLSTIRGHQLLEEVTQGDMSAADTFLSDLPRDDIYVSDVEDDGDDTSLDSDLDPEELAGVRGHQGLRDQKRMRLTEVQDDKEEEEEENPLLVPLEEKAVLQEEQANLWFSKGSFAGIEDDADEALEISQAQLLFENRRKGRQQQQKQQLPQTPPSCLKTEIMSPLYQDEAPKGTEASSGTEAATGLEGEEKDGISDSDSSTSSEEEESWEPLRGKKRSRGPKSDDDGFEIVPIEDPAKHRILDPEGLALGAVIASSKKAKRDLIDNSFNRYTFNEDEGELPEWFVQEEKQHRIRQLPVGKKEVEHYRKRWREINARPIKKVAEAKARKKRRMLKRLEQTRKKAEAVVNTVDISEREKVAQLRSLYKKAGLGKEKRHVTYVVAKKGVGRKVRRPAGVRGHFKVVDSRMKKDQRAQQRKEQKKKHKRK
Sequence of UniProt Q14C86 (Q14C86 whole entry, looked up): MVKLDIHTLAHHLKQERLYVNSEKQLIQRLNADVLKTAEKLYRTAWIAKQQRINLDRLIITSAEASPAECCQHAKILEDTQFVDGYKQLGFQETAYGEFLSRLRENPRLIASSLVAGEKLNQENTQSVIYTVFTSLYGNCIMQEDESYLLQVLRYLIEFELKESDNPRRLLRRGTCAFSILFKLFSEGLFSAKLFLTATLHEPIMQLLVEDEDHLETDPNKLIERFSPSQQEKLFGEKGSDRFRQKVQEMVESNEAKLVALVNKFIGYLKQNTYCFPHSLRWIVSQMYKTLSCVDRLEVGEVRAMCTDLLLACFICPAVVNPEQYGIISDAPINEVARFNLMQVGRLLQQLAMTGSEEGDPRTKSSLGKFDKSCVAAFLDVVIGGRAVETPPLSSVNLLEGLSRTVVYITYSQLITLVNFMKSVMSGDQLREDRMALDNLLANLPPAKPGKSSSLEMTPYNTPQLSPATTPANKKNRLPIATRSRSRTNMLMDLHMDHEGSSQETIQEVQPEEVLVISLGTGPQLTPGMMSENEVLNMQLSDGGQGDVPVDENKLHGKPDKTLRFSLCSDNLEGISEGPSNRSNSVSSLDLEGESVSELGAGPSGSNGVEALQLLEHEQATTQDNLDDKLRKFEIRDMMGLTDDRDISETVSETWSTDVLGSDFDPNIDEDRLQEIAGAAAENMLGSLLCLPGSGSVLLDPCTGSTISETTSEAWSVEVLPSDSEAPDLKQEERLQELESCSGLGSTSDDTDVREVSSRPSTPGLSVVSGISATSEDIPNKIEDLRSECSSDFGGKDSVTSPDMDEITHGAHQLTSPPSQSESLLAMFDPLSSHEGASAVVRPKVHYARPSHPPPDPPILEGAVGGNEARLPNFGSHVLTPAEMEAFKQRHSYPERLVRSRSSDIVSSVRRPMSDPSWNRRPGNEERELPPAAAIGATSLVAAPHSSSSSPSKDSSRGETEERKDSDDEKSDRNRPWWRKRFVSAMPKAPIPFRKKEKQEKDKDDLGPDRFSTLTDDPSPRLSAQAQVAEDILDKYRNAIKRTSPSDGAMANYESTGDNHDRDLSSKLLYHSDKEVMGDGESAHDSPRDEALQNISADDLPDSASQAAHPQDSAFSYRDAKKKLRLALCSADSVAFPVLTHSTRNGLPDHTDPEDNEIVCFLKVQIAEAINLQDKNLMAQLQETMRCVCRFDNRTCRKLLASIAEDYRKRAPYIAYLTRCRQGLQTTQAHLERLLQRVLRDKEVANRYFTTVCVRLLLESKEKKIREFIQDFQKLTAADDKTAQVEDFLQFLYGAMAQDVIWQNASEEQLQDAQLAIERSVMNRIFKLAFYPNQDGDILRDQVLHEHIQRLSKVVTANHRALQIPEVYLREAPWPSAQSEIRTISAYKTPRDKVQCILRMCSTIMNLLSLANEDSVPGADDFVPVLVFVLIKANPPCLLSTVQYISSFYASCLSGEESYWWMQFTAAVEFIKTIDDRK
Sequence of UniProt Q6PIJ6 (Q6PIJ6 whole entry, looked up): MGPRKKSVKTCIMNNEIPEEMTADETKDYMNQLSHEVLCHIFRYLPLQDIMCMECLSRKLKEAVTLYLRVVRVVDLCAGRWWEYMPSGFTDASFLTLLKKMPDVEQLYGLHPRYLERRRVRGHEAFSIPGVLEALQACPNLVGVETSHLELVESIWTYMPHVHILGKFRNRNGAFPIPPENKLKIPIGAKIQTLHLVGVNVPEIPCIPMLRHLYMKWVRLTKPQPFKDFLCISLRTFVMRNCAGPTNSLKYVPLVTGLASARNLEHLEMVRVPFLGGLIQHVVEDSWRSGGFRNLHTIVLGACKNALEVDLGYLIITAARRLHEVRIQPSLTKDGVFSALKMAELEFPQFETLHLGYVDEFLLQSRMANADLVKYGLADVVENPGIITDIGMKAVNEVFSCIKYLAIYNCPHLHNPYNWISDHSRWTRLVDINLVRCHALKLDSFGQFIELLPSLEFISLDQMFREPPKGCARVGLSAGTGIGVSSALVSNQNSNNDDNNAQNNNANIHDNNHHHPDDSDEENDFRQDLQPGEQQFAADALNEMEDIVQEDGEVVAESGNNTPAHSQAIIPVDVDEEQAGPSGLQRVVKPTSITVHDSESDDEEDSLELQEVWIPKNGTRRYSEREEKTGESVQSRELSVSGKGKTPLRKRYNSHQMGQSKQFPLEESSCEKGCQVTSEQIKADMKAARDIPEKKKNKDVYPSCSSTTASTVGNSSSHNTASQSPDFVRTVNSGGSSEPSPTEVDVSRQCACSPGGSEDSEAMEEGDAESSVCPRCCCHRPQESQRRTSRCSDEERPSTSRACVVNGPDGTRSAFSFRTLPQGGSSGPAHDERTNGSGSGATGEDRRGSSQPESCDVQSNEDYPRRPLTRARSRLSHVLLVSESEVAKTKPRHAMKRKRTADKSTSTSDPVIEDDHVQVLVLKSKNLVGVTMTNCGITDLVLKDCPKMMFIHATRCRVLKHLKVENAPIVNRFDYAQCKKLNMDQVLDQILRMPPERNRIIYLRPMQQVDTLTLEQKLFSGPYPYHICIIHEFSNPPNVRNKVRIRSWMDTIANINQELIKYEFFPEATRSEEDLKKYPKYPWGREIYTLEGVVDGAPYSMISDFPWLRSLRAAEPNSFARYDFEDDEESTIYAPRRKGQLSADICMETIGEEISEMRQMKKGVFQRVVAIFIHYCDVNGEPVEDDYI
Sequence of UniProt Q92889 (Q92889 whole entry, looked up): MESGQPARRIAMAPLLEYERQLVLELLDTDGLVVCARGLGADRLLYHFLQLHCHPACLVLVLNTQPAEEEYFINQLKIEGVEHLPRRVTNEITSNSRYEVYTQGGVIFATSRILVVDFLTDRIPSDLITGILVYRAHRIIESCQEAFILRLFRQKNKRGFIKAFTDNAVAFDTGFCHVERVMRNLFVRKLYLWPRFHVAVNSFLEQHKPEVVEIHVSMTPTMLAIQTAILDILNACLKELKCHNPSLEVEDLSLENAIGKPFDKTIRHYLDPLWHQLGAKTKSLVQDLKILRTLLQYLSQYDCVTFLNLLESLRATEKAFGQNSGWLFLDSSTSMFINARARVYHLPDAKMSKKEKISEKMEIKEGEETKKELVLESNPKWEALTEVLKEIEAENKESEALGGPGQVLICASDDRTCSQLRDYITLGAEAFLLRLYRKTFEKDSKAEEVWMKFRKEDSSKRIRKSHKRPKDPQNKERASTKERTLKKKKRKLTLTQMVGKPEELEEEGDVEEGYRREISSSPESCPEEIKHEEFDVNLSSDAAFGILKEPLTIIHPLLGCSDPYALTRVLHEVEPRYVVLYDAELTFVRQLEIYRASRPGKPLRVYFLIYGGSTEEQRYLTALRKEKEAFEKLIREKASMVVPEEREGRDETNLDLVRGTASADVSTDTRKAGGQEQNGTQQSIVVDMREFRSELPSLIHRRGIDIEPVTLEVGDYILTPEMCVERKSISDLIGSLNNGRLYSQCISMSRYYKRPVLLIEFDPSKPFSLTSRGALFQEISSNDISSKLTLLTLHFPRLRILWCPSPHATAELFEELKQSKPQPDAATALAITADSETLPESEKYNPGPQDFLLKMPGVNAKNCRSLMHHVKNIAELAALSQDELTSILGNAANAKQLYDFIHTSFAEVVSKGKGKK

Compound in one assay: CCn1cc(-c2ccnc3[nH]c(-c4cccc(CN(C)C)c4)cc23)c(-c2ccc(NC(=O)N(C)C)cc2)n1
Description: log2 fold change, soluble protein after heating vs DMSO (PISA); higher = thermal stabilisation; K562 lysate, 10 uM; active = over 0.2 and 3.5 SD of the protein, either way, in both replicates (recomputed). Put shortly:
(§1)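 The values are log-two fold changes in thermal stability compared with solvent controls and come from duplicates. They were obtained by TMTpro 16plex LC-MS/MS, with channel sums equalised, on the supernatant after 21,000xg for 90 min. That supernatant came from crude K562 extract at 1 mg/mL protein treated with 10 μM compound for 30 min, heated for 3 min across 48°C-58°C, pooled and brought to 0.5% NP-40 at 4°C.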
For DYRK1A (UniProt Q13627), the log2 fold change was -0.004 (inactive).

As to ESPL1 (UniProt Q14674), the log2 fold change is -0.047 (inactive).

Consider FBXO9 (UniProt Q9UK97), for which the log2 fold change was 0.049 (inactive).

Regarding ELF2 (UniProt Q15723), the log2 fold change was 0.086 (inactive).

As for GAPVD1 isoform 6 (UniProt Q14C86), the log2 fold change is 0.046 (inactive).

Regarding FYN (UniProt P06241), the log2 fold change was 0.048 (inactive).

As for ERCC4 (UniProt Q92889), the log2 fold change is -0.078 (inactive).

For the target EPB41, A0A2R8Y783, the log2 fold change is -0.136 (inactive).

As to FBXO38 (UniProt Q6PIJ6), the log2 fold change was 0.006 (inactive).

Turning to FTSJ3 (UniProt Q8IY81), the log2 fold change was 0 (inactive).

Regarding DUS2 (UniProt Q9NX74), the log2 fold change was -0.095 (inactive).

EDC4 (UniProt Q6P2E9): the log2 fold change is -0.055 (inactive).

Consider FDFT1 (UniProt P37268), for which the log2 fold change was -0.047 (inactive).

Compound in the next assay: CN1CCC(CNc2ccc3ncc(-c4cccc(OC(F)(F)F)c4)n3n2)CC1
Described as above. Put shortly:
as §1
Turning to ECI2 (UniProt O75521), the log2 fold change is -0.017 (inactive).

With DYNC1I2 isoform 5 (UniProt Q13409), the log2 fold change was 0.017 (inactive).

As for FLAD1 (UniProt Q8NFF5), the log2 fold change is -0.035 (inactive).

FBXO22 (UniProt Q8NEZ5): the log2 fold change was -0.008 (inactive).

With EPB41, A0A2R8Y6D0, the log2 fold change was 0.594 (active).

Turning to FAM120B (UniProt Q96EK7), the log2 fold change is -0.085 (inactive).

For GAA (UniProt P10253), the log2 fold change was 0.027 (inactive).

FARSA (UniProt Q9Y285): the log2 fold change is 0.054 (inactive).

Consider FBXO45 (UniProt P0C2W1), for which the log2 fold change was 0.037 (inactive).

Consider EEFSEC (UniProt P57772), for which the log2 fold change was 0.009 (inactive).

EMP3 (UniProt P54852): the log2 fold change is 0.365 (active).

Take GATAD2A isoform 3 (UniProt Q86YP4): the log2 fold change was 0.022 (inactive).

As for EGLN1 (UniProt Q9GZT9), the log2 fold change was -0.001 (inactive).

For the target FREM2 (UniProt Q5SZK8), the log2 fold change was 0.151 (inactive).

In the case of EXOC5 (UniProt O00471), the log2 fold change is -0.115 (inactive).

With EIF2AK1 (UniProt Q9BQI3), the log2 fold change is -0.037 (inactive).

With FXR1 (UniProt P51114), the log2 fold change is 0.012 (inactive).

As for FAT2 (UniProt Q9NYQ8), the log2 fold change was 0.248 (inactive).

Take EBP (UniProt Q15125): the log2 fold change is 0.044 (inactive).

In the case of FOXK1 (UniProt P85037), the log2 fold change was 0.026 (inactive).

As to FXR2 (UniProt P51116), the log2 fold change was -0.076 (inactive).

As to EMC7 (UniProt Q9NPA0), the log2 fold change is 0.125 (inactive).

Consider GEMIN5 (UniProt Q8TEQ6), for which the log2 fold change was -0.061 (inactive).

Regarding DYRK1A (UniProt Q13627), the log2 fold change is 0.044 (inactive).

With ESPL1 (UniProt Q14674), the log2 fold change is -0.012 (inactive).

On to FBXO9 (UniProt Q9UK97), for which the log2 fold change was -0.083 (inactive).

Turning to ELF2 (UniProt Q15723), the log2 fold change was -0.078 (inactive).

On to GAPVD1 isoform 6 (UniProt Q14C86), for which the log2 fold change is -0.083 (inactive).

For the target FYN (UniProt P06241), the log2 fold change is 0.22 (inactive).

For the target ERCC4 (UniProt Q92889), the log2 fold change is 0.114 (inactive).

On to EPB41, A0A2R8Y783, for which the log2 fold change was -0.048 (inactive).

Turning to FBXO38 (UniProt Q6PIJ6), the log2 fold change was 0.036 (inactive).

Consider FTSJ3 (UniProt Q8IY81), for which the log2 fold change was -0.005 (inactive).

Turning to DUS2 (UniProt Q9NX74), the log2 fold change was 0.023 (inactive).

In the case of EDC4 (UniProt Q6P2E9), the log2 fold change was 0.001 (inactive).

As to FDFT1 (UniProt P37268), the log2 fold change was -0.022 (inactive).

Compound in a further assay: CN1CCN(CCOc2cc(OC3CCOCC3)c3c(Nc4c(Cl)ccc5c4OCO5)ncnc3c2)CC1 [saracatinib]
The description is as above. Summed up:
as §1
Consider ECI2 (UniProt O75521), for which the log2 fold change is -0.003 (inactive).

As to DYNC1I2 isoform 5 (UniProt Q13409), the log2 fold change was 0.003 (inactive).

Consider FLAD1 (UniProt Q8NFF5), for which the log2 fold change is -0.001 (inactive).

For the target FBXO22 (UniProt Q8NEZ5), the log2 fold change was -0.015 (inactive).

Take EPB41, A0A2R8Y6D0: the log2 fold change is -0.082 (inactive).

For the target FAM120B (UniProt Q96EK7), the log2 fold change was 0.005 (inactive).

As for FARSA (UniProt Q9Y285), the log2 fold change is 0.03 (inactive).

Regarding EEFSEC (UniProt P57772), the log2 fold change is -0.015 (inactive).

Turning to EMP3 (UniProt P54852), the log2 fold change was 0.049 (inactive).

With GATAD2A isoform 3 (UniProt Q86YP4), the log2 fold change is 0.022 (inactive).

With EGLN1 (UniProt Q9GZT9), the log2 fold change was 0.029 (inactive).

Regarding FREM2 (UniProt Q5SZK8), the log2 fold change is 0.051 (inactive).

On to EXOC5 (UniProt O00471), for which the log2 fold change is 0.044 (inactive).

Consider EIF2AK1 (UniProt Q9BQI3), for which the log2 fold change is -0.019 (inactive).

As for FXR1 (UniProt P51114), the log2 fold change was -0.036 (inactive).

Regarding EBP (UniProt Q15125), the log2 fold change is 0.135 (inactive).

Take FOXK1 (UniProt P85037): the log2 fold change is 0.005 (inactive).

Regarding FXR2 (UniProt P51116), the log2 fold change is 0.034 (inactive).

For the target EIF2B4 (UniProt Q9UI10), the log2 fold change is 0.042 (inactive).

For EMC7 (UniProt Q9NPA0), the log2 fold change is 0.005 (inactive).

GEMIN5 (UniProt Q8TEQ6): the log2 fold change is 0.018 (inactive).

For DYRK1A (UniProt Q13627), the log2 fold change was -0.017 (inactive).

As to ESPL1 (UniProt Q14674), the log2 fold change is -0.065 (inactive).

FBXO9 (UniProt Q9UK97): the log2 fold change was -0.013 (inactive).

Turning to ELF2 (UniProt Q15723), the log2 fold change is -0.023 (inactive).

In the case of GAPVD1 isoform 6 (UniProt Q14C86), the log2 fold change is 0.014 (inactive).

In the case of ERCC4 (UniProt Q92889), the log2 fold change is 0.016 (inactive).

As to EPB41, A0A2R8Y783, the log2 fold change is 0.075 (inactive).

Take FBXO38 (UniProt Q6PIJ6): the log2 fold change is -0.039 (inactive).

For FTSJ3 (UniProt Q8IY81), the log2 fold change was 0.015 (inactive).

On to DUS2 (UniProt Q9NX74), for which the log2 fold change is -0.095 (inactive).

For EDC4 (UniProt Q6P2E9), the log2 fold change is 0.011 (inactive).

FDFT1 (UniProt P37268): the log2 fold change was -0.019 (inactive).

(Values after the supplement of paper PMC10849652.)
